Laboratory results: PubChem BioAssay (NCI)
The panel holds about 83,000 compounds, 20% with a hit somewhere; the sample as a whole holds those more often.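 Step 1: grow cells in 96-well plates. Step 2: add test compound at a single concentration. Step 3: incubate 48 h. Step 4: record percent growth.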 Unmarked numbers belong to inactive results. Calls of active or inactive are those of the source.

The molecules below were run on SK-OV-3 ovarian (assay: NCI-60 one-dose screen, 48 h (100 = growth as untreated, 0 = no growth, -100 = all killed)). Conditions: 10 µM unless noted.
Procedure: Growth inhibition of the SK-OV-3 human tumor cell line is measured as a screen for anti-cancer activity. Cells are grown in 96 well plates and exposed to the test compound for 48 hours. Compounds are tested at a single concentration, which is 10^-5 M for most compounds. The reported endpoint is percent growth (GI% or GIPRCNT), where numbers from 0 - 100% represent growth inhibition, and numbers from -100% - 0 represent cell death. For example, a value of 40 represents 60% growth inhibition. A value of 0 means no net growth occurred over the course of the experiment. A value of -40 indicates 40% of cells at the beginning of the experiment died by the end of the experiment. A value of -100 means all cells are dead at the end of the experiment.
NCI-60 Human Tumor Cell Lines Screen was performed using the standard one-dose NCI protocol, which is described in more detail at https://dtp.cancer.gov/discovery_development/nci-60/default.htm.
Compounds with GIPRCNT values below 10 were considered active. Activity score was based on GIPRCNT using the following formula: […]
Score is 0 for GIPRCNT values of 100 or above, 50 for GIPRCNT values of 0, and 100 for GIPRCNT values of -100.

Row | SMILES | growth
1 | Cc1ccc(/C=C2\CN(C(=O)OC(C)(C)C)C/C(=C\c3ccc(C)cc3)C2=O)cc1 | 104%
2 | N#CC1=C(N)Oc2c(sc3c(Br)cccc23)C1c1ccc(F)cc1 (stereo not given) | 37.4%
3 | COc1cc(/C=C\c2cc(/C=C\c3ccc(O)c(OC)c3)n(C(=O)COc3ccc(Cl)cc3Cl)n2)ccc1O | -0.155% (active)
4 | COc1cc2c(c(OC)c1OC)-c1ccc(OC)c(=O)cc1[C@@H](NC(=O)CCl)CC2 | 15.5%
5 | Oc1ccc(CN2CCC(N3CCCCC3)CC2)c2cccnc12 | 16%
6 | CC1(C)CC[C@]2(C(=O)O)CC[C@]3(C)C(=CC[C@@H]4[C@@]5(C)C/C(=C/O)C(=O)C(C)(C)[C@@H]5CC[C@]43C)[C@@H]2C1 | 89.8%
7 | O=C(N/N=C/c1ccc(F)cc1)c1ccc(C(F)(F)F)nc1Nc1cccc(C(F)(F)F)c1 | -7.48% (active)
8 | OCCOCCN(Cc1ccccn1)Cc1cc(I)cc(I)c1O | 107%
9 | COC(=O)/C(CCC=C(C)C)=C1\[C@@H](OC(C)=O)C[C@@]2(C)[C@H]1C[C@@H](O)[C@H]1[C@@]3(C)CC[C@H](NCCN)[C@@H](C)[C@@H]3CC[C@@]12C | 93.6%
10 | CCNc1cc(-c2cccc(OC(F)(F)F)c2)nc2ccc(N3CCCC3)cc12 | 17.7%
11 | COc1ccc(C(=O)Nc2ncc(Cc3cccc(Cl)c3)s2)cc1OC | 34.9%
12 | CCN(CC)C(=S)SC(SC(=S)N(CC)CC)C(=O)c1nnn(-c2ccc([N+](=O)[O-])cc2)c1C | 112%
13 | COc1cc2c(c(OC)c1OC)C(=O)CC(c1cccc(NC(=O)c3ccc(Br)cc3)c1)O2 (stereo not given) | 74.7%
14 | CO[C@H]1/C=C(/C)CCC[C@H](C)[C@H](O)[C@@H](C)C(=O)C(C)(C)[C@@H](O)CC(=O)O[C@@H]1/C(C)=C/c1csc(C)n1 | 5.27% (active)
15 | O=C1Nc2ccccc2/C1=C\c1nc(-c2ccccc2)n2ccccc12 | 81%
16 | CC(C)c1ccc(NC(=O)Nc2ccc(NC(=O)CCCC(=O)NOCc3ccccc3)cc2)cc1 | 97.4%
17 | O=C(COc1ccc(-c2nc3ccccc3[nH]2)cc1)N=Nc1c(O)[nH]c2ccc(Cl)cc12 | 103%
18 | O=C(NNc1nccc(Nc2ccc(S(=O)(=O)Nc3ccncc3)cc2)n1)c1ccccc1 | 107%
19 | O=C(Nc1ccc(NC(=O)c2cc(=O)[nH]c3ccccc23)cc1)Nc1cccc(C(F)(F)F)c1 | 69.1%
20 | Cc1cccc(N2CCN(CC(O)COc3ccc(Cl)cc3)CC2)c1 (stereo not given) | -100% (active)

Row | SMILES | growth
21 | N#Cc1c(-c2cccs2)cc(-c2cccnc2)[nH]c1=O | 97.2%
22 | O=C1N[C@@H]2NC(=[N+]3CCOCC3)N[C@@H]2N1 | 104%
23 | O=C(Nc1cccnc1Nc1ccc(F)cc1)c1cn(Cc2cccc(Oc3ccccc3)c2)nn1 | 87.4%
24 | COc1cc(CNC(=O)CCCC/C=C/C(C)C)ccc1OCc1nnc(Nc2ccc([N+](=O)[O-])cc2)o1 | 11.8%
25 | CC/C(=C(/c1ccc(Cl)cc1)c1ccc(OCCN2CCCC2)cc1)c1ccc(OC)cc1 | 101%
26 | CN1CCN(Cc2ccc3c(NNC(=O)c4ccccc4)nc4cc(F)ccc4n23)CC1 | 37.1%
27 | CCN(CC)c1nc(SCc2ccccc2Cl)ncc1C | 113%
28 | O=S(=O)(Nc1ccccc1)c1ccc(C2CC3(Cl)C(Cl)=C(Cl)C2(Cl)C3(Cl)Cl)cc1 (stereo not given) | 76%
29 | CCc1n(Cc2ccc3ccccc3c2)cc[n+]1Cc1ccc2ccccc2c1 | 9.89% (active)
30 | Fc1ccc2[nH]cc(-c3nonc3-c3c[nH]c4ccc(Br)cc34)c2c1 | 44.3%
31 | Cc1ccc(NC(=S)NNC(=S)NNc2ccccc2)cc1C | 104%
32 | C=C1CC[C@@H]2[C@](C)(COC(C)=O)[C@H](OC(C)=O)CC[C@@]2(C)[C@@H]1CC(Sc1ccccc1)C1=CCOC1=O (stereo not given in full) | 57.7%
33 | CCOC(=O)c1cnc2ccccc2c1Cl | 101%
34 | CC(=O)OCc1nc(C#N)c(N(C)C)o1 | 90.1%
35 | N#C/C(=C\c1ccc(-c2ccc(Cl)cc2)o1)C(=O)Nc1ncc(Cc2ccc(Cl)cc2)s1 | 58.9%
36 | O=C(O)c1[nH]c(=O)[nH]c(=O)c1[N+](=O)[O-] | 116%
37 | CCn1cc(C(=O)N/N=C/c2cccs2)c(=O)c2cc(F)c(N3CCNC(C)C3)c(F)c21 (stereo not given) | 90.3%
38 | C=CCc1c(O)c(C(=O)/C=C/c2ccc(Cl)cc2)c(OC)c2ccoc12 | 66.4%
39 | Cc1cccc2c1NC(=O)C2(c1ccc(O)cc1)c1ccc(O)cc1 | 89.5%
40 | COc1ccc(/C=C2\COc3ccc(O)c(O)c3C2=O)cc1 | 63.5%
